# High-throughput results: PubChem, several laboratories
# Hits are enriched below; roughly 0.5% of the tested compounds scored in any of these assays.
# AddAB inh – less growth of phage-infected E. coli with AddAB. inhibition, % at 11.9 µM. E. coli expressing H. pylori AddAB, absorbance growth. 330,000 compounds, 0.29% hits; in the data active means inhibition above about 12%
# E coli growth-1 – blocks Escherichia coli growth; OD600, 23 h; hits give low values; OD600 absorbance (no concentration beside the values); 330,000 compounds, 0.21% hits;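 active means OD600 absorbance below the run mean of sample wells minus 3.6 SD, in any replicate, cut at about 0.56 in these data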
# E coli growth-2 – bacterial growth inhibition, counter-screen for AddAB inhibitors | E. coli V3065 growth, OD600 absorbance, 18 h | inhibition, % at 11.9 µM | 330,000 compounds, 0.27% hits;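 active means inhibition above the campaign's mean inhibition across all tested compounds plus 3 SD, cut at about 9.9% in these data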;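 further: uninfected addAB+ strain grown without phage in ampicillin broth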
# phage Ecoli inh – E. coli growth loss with phage present. inhibition, % at 11.9 µM. growth absorbance. 360,000 compounds, 0.26% hits; in the data active means inhibition above about 11%
# Tat transport – inhibitors of E. coli Tat protein transport | E. coli MC4100 TorA-mCherry Tat export, fluorescence | inhibition, % at 10 µM | 340,000 compounds, 0.036% hits | AID 488895;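 active means mean replicate inhibition at least 50% and at least half of replicates individually reaching 50%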;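 further: exported cargo escapes ClpAP degradation while cytoplasmic cargo is degraded and loses fluorescence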
# AddAB confirm – growth loss of T4-infected E. coli expressing H. pylori AddAB, confirmed. shares compounds with AddAB inh. E. coli V3065 expressing H. pylori AddAB, T4 phage, OD; T4 phage with gene 2 nonsense mutations. inhibition, % at 11.9 µM. 880 compounds, 64% hits. AID 488942;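 active means mean inhibition above a set limit taken from the earlier primary screen, cut at about 13% in these data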;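 further: higher means less bacterial growth since AddAB block lets phage replicate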
# RecBCD counter – reduces growth of phage-infected RecBCD+ E. coli, AddAB inhibitor counter-screen | inhibition, % at 11.9 µM | E. coli V66 + mutant T4 phage, OD growth | shares compounds with AddAB inh | 880 compounds, 73% hits;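 active means mean inhibition above the mean of solvent-only control wells plus 3 SD, cut at about 4% in these data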;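 further: optical density read after an 18 h incubation at 37 °C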
# Bact viability – reduces bacterial viability, AddAB inhibitor counter-screen | shares compounds with AddAB inh | absorbance (AddAB counterscreen) | inhibition, % at 11.9 µM | 880 compounds, 35% hits; in the data active means inhibition above about 25%
# Hits are given with their value; . = inactive; / = no result given.
SMILES,AddAB inh,E coli growth-1,E coli growth-2,phage Ecoli inh,Tat transport,AddAB confirm,RecBCD counter,Bact viability
CC(C)(C)CC(=O)Nc1nnc(C(F)(F)F)s1,.,.,.,.,.,/,/,/
CC(C)CCOC(=O)C1C2C=C[C@]3(CN(Cc4cccs4)C(=O)C13)O2 (stereo partly drawn),/,.,/,/,/,/,/,/
O=C(N/N=C/c1cc([N+](=O)[O-])ccc1O)c1cccc2cc[nH]c12,14,/,10,.,.,.,7.0,.
Cc1ccc(NC(=O)COC(=O)C2CCN(c3ccc(C(F)(F)F)cn3)CC2)cc1C,96,.,53,.,.,.,.,.
O=C(Nc1cccc(NC(=O)c2ccc([N+](=O)[O-])o2)c1)c1ccco1,24,0.46,17,.,.,99,10,30
O=C(O)CCCCCN1C(=O)C(O)=C(C(=O)C=Cc2ccccc2)C1c1ccccc1[N+](=O)[O-] (stereo not drawn),/,.,/,/,/,/,/,/
CC(=O)NC(c1cc(Cl)c2cccnc2c1O)C1CC1 (stereo not drawn),.,.,.,.,.,/,/,/
COc1ccc(C=Nc2nc3ccccc3n2CCN2CCCCC2)cc1OC,/,.,/,/,/,/,/,/
CC(C)CC(NC(=O)c1[nH]cnc1C(=O)NC(C)c1ccccc1)C(=O)OCc1ccccc1 (stereo not drawn),/,.,/,/,/,/,/,/
CC(C)CC(=O)Nc1ccccc1N1CCN(C(=O)c2ccccc2)CC1,.,.,.,.,.,/,/,/
c1coc(CNc2nc3ccccc3s2)c1,.,.,.,.,.,/,/,/
CC(C)CC(=O)Nc1ccccc1N1CCN(c2ccccc2)CC1,15,.,.,.,.,.,.,.
O=C(Nc1nc2ccccc2s1)c1ccc([N+](=O)[O-])o1,.,.,.,.,.,/,/,/
Cc1cc(Nc2ccccc2)nc(NCc2ccccc2)n1,.,.,.,.,.,/,/,/
O=C(CSc1ccsc1[N+](=O)[O-])NCc1ccco1,30.1,.,21.3,.,.,51.8,5.0,25.7
CCn1ccc(C(=O)NC2C(=O)N3C(C(=O)O)=C(C)CSC23)n1 (stereo not drawn),.,.,.,.,.,/,/,/
CCC(C)(C(=O)NC1CCCCC1)N(Cc1cccs1)C(=O)c1ccccn1 (stereo not drawn),.,.,.,.,.,/,/,/
COC(=O)c1cc(C(=O)OCC(=O)N(C)C2CCS(=O)(=O)C2)cc([N+](=O)[O-])c1 (stereo not drawn),22,.,12,.,.,.,.,.
Cc1cc(/C=N/n2c(COc3ccccc3)nc3ccccc3c2=O)c(O)c([N+](=O)[O-])c1,14.7,/,13.1,.,.,.,14.2,.
CN1C(=O)C2C(C1=O)C(c1cccc(Br)c1)N1C(=O)c3ccccc3NC(=O)C21 (stereo not drawn),/,.,/,/,/,/,/,/
CC(=O)Oc1cc(O)c2c(=O)c(OC(C)=O)c(-c3ccc(OC(C)=O)c(OC(C)=O)c3)oc2c1,16.1,.,.,/,.,14.1,4.2,.
Cc1cc(C)nc(SCc2ccc(C(=O)N/N=C/c3cccc(O)c3O)cc2)n1,12,/,.,.,.,.,5.0,.
CC=C(C)C(=O)OC1Cc2c(ccc3ccc(=O)oc23)OC1(C)C (stereo not drawn),/,.,/,/,/,/,/,/
CCc1ccc(OCC(=O)NN=Cc2cc([N+](=O)[O-])ccc2N2CCCCCC2)cc1,/,.,/,/,/,/,/,/
O=[N+]([O-])c1ccc(Nc2ccccc2)c2nonc12,.,/,.,.,.,/,/,/
SMILES,AddAB inh,E coli growth-1,E coli growth-2,phage Ecoli inh,Tat transport,AddAB confirm,RecBCD counter,Bact viability
COc1cc(/C=N\NC(=O)c2ccc(Cn3cc(Br)c([N+](=O)[O-])n3)o2)cc(OC)c1O,44,/,23,.,.,52,5.6,39
COC(=O)c1ccc(NC(=O)Nc2ccccc2F)cc1,.,.,.,.,.,/,/,/
C=CCN(C(CC(C)C)C(=O)OC)S(=O)(=O)N(CC=C)C(CC(C)C)C(=O)OC (stereo not drawn),/,.,/,/,/,/,/,/
CCC(=O)NC(c1ccccc1OC)c1ccc2cccnc2c1O (stereo not drawn),28,.,24,/,.,18,23,.
COc1cccc(NC(=O)Nc2ccc(C)c(Cl)c2)c1,.,.,.,.,.,/,/,/
Cc1cc(NC(=O)c2cc(C)on2)no1,.,.,.,.,.,/,/,/
Cc1ccc(C(=O)N/N=C/c2ccc(-c3ccccc3[N+](=O)[O-])o2)cn1,.,/,.,.,.,/,/,/
O=C(NCCSc1c[nH]c2ccccc12)c1ccco1,81,.,27,.,.,.,.,.
CCCCCC(=O)NCc1c(C(F)(F)F)nn(C)c1N1CCOCC1,97.6,.,96.8,.,.,.,.,.
O=C(CSc1ncn[nH]1)NN=Cc1ccc(C(F)(F)F)cc1,/,.,/,/,/,/,/,/
C=CCCCCCCCCC(=O)N1CCN(c2cc3c(cc2F)c(=O)c(C(=O)O)cn3CC)CC1,41,0.3,35,.,.,98,4.0,72
CC(=O)Nc1cccc(C(=O)NCCc2ccco2)c1,12,.,12,.,.,.,10,.
O=C(N/N=C\c1cccc(F)c1)c1ccc(Cn2cc(Br)c([N+](=O)[O-])n2)o1,27,/,19,.,.,54,7.7,41
CC[C@@]12C(=O)N(c3cccc(Cl)c3)C(=O)N1C(c1cccc(C)c1)C1C(=O)N(Cc3ccccc3)C(=O)C12 (stereo partly drawn),/,.,/,/,/,/,/,/
O=C(CN1C(=O)S/C(=C\c2ccc(Cl)cc2)C1=O)NNC(=O)c1ccccc1O,16,.,.,.,.,.,5.5,.
O=C(CC1CC=CCC(NC(=O)OCC2c3ccccc3-c3ccccc32)C(=O)OC(c2ccccc2)CNC1=O)NC(CO)Cc1ccccc1 (stereo not drawn),/,.,/,/,/,/,/,/
Oc1cc(-c2ccc(N3CCCCC3)nc2)cc2cccnc12,16,/,15,/,.,.,15,.
O=c1c2ccccc2[nH]c2ccc(F)cc12,14,.,10,.,.,.,8.8,.
CC(O)C(C(=O)N1CCNCC1)n1cc(C(N)CCCCN)nn1 (stereo not drawn),/,.,/,/,/,/,/,/
Cc1ccc(C=CC(=O)NCCCc2ccccc2)cc1,/,.,/,/,/,/,/,/
Cc1ccc2nc(-c3ccc(O)cc3)c(Nc3ccc4c(c3)OCCO4)n2c1,17,.,14,.,.,.,.,.
